Experimental data: PubChem BioAssay AID1159580 (chemical genetic matrix, 2015)
Out of some 5,500 compounds screened, about 2,000 (36%) were called active. Inconclusive results (about 18%) are left out. No stated cut-off is given here; in the data, active means normalized growth mostly below about 0.91 (no sharp cut-off); inconclusive means no clear call, values can overlap the other calls; inactive means mostly above about 0.92. Some of the results follow.

Experiment: chemical genetic growth profiling, strain panel (AID 1159580);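 further: tested at 20 µM; growth read once vehicle control cultures reached saturation at 30 °C; 1 = growth at the plate median or of vehicle wells; lower values mean less growth of the strain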
Details: S. cerevisiae deletion strains, growth OD

Measured: normalized growth

CC(C)(C)c1csc(NC(=O)Nc2ccc(Cl)cc2)n1
inactive: locus YAR019C, strain CDC15, active compounds read low 0.989 | locus YBL105C, strain PKC1, active compounds read low 0.972 | locus YBR135W, strain CKS1, active compounds read low 0.973 | locus YBR136W, strain MEC1, active compounds read low 0.976 | locus YBR160W, strain CDC28, active compounds read low 0.985 | locus YDL017W, strain CDC7, active compounds read low 0.982 | locus YDL028C, strain MPS1, active compounds read low 0.973 | locus YDL101C, strain DUN1, active compounds read low 0.974 | locus YDL108W, strain KIN28, active compounds read low 0.978 | locus YDL132W, strain cdc53, active compounds read low 0.974 | locus YDR052C, strain DBF4, active compounds read low 0.983 | locus YDR054C, strain cdc34, active compounds read low 0.974 | locus YDR226W, strain ADK1, active compounds read low 0.973 | locus YFL009W, strain cdc4, active compounds read low 0.972 | locus YFL029C, strain CAK1, active compounds read low 0.97 | locus YFR003C, strain YPI1, active compounds read low 0.981 | locus YFR028C, strain CDC14, active compounds read low 0.97 | locus YHR205W, strain SCH9, active compounds read low 0.583 | locus YIL147C, strain SLN1, active compounds read low 0.972 | locus YJL128C, strain PBS2, active compounds read low 0.905 | locus YJL157C, strain FAR1, active compounds read low 0.81 | locus YJR016C, strain ILV3, active compounds read low 0.981 | locus YKL193C, strain SDS22, active compounds read low 0.981 | locus YMR001C, strain CDC5, active compounds read low 0.97 | locus YMR277W, strain FCP1, active compounds read low 0.974 | locus YNL006W, strain LST8, active compounds read low 0.979 | locus YNL161W, strain CBK1, active compounds read low 0.969 | locus YNL207W, strain RIO2, active compounds read low 0.97 | locus YNL222W, strain SSU72, active compounds read low 0.983 | locus YOL078W, strain AVO1, active compounds read low 0.982 | locus YOL136C, strain PFK27, active compounds read low 0.719 | locus YOR061W, strain CKA2, active compounds read low 0.732 | locus YOR329C, strain SCD5, active compounds read low 0.982 | locus YPL209C, strain IPL1, active compounds read low 0.98 | locus YPR025C, strain CCL1, active compounds read low 0.977 | locus YPR106W, strain ISR1, active compounds read low 0.97 | locus YPR111W, strain DBF20, active compounds read low 0.967 | strain NNK1, active compounds read low 0.953 | strain TSCII, active compounds read low 0.981
active: locus YDL214C, strain PRR2, active compounds read low 0.684 | locus YDR477W, strain SNF1, active compounds read low 0.605 | locus YER123W, strain YCK3, active compounds read low 0.466 | locus YER133W, strain GLC7, active compounds read low 0.534 | locus YFR019W, strain FAB1, active compounds read low 0.722 | locus YGR040W, strain KSS1, active compounds read low 0.634 | locus YGR052W, strain FMP48, active compounds read low 0.304 | locus YGR092W, strain DBF2, active compounds read low 0.48 | locus YHR030C, strain SLT2, active compounds read low 0.39 | locus YHR079C, strain IRE1, active compounds read low 0.509 | locus YHR082C, strain KSP1, active compounds read low 0.466 | locus YJL095W, strain BCK1, active compounds read low 0.345 | locus YJR066W, strain TOR1 (second series), active compounds read low 0.625 | locus YJR066W, strain TOR1, active compounds read low 0.452 | locus YKL048C, strain ELM1, active compounds read low 0.609 | locus YKL067W, strain YNK1, active compounds read low 0.732 | locus YKL101W, strain HSL1, active compounds read low 0.441 | locus YKL203C, strain TOR2, active compounds read low 0.565 | locus YLR113W, strain HOG1, active compounds read low 0.28 | locus YLR133W, strain CKI1, active compounds read low 0.687 | locus YLR403W, strain SFP1, active compounds read low 0.601 | locus YML070W, strain DAK1, active compounds read low 0.441 | locus YMR205C, strain PFK2 (second series), active compounds read low 0.705 | locus YNL020C, strain ARK1, active compounds read low 0.67 | locus YNL183C, strain NPR1, active compounds read low 0.281 | locus YNL307C, strain MCK1 (second series), active compounds read low 0.553 | locus YOR119C, strain RIO1, active compounds read low 0.524 | locus YOR231W, strain MKK1, active compounds read low 0.5 | locus YPL031C, strain PHO85, active compounds read low 0.43 | locus YPL153C, strain RAD53, active compounds read low 0.481 | locus YPL204W, strain HRR25, active compounds read low 0.529 | locus YPL256C, strain CLN2, active compounds read low 0.44
